Compounds with a hit are over-represented: about 22% of the library has one in this group of screens.
Pf growth 48h – Primary qHTS for delayed death inhibitors of the malarial parasite plastid, 48 hour incubation; 310,000 tested, 5.9% active; P. falciparum luciferase growth in erythrocytes, 48 h; AID 504832, 2011; Potency, µM (doses to about 28.7 µM), for the others: at the top dose activity change, negative = inhibition, usual class: inhibitors; further: potency means the concentration at half of the fitted maximal effect; on the % scale 0 is the no-effect control and ±100 the full control effect
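Erythrocytes infected with P. falciparum carrying an integrated firefly luciferase reporter (2% hematocrit, 0.1% parasitemia final) were exposed to compounds in RPMI 1640 with 0.5% Albumax at 37 C, 5% CO2. Growth inhibition was scored as reduced luminescence.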
LmPK inh – qHTS Assay for Inhibitors of Leishmania Mexicana Pyruvate Kinase (LmPK); Q27686; purified LmPK, Kinase-Glo ATP luminescence, 1 h; Potency, µM (titrated, usually from 57.5 µM), for the others: at the top dose activity change, negative = inhibition, actives largely listed as inhibitors; 290,000 tested, 0.37% active; further: potency means the concentration at half of the fitted maximal effect; on the % scale 0 is the no-effect control and ±100 the full control effect
Target sequence (Q27686 whole entry, looked up): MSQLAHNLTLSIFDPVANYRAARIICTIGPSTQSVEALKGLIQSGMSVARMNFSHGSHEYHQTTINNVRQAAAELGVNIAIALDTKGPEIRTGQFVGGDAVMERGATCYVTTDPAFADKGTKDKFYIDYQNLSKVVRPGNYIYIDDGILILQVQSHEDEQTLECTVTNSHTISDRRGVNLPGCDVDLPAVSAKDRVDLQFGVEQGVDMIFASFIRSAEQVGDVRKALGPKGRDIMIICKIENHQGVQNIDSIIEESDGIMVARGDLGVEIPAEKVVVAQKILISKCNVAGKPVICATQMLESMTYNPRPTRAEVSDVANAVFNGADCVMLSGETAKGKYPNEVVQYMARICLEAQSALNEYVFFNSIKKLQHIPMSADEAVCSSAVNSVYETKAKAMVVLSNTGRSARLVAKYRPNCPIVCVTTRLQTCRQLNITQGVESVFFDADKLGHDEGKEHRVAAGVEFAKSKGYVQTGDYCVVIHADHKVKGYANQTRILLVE
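In 50 mM imidazole pH 7.2 with 7 mM MgCl2, LmPK (0.1 nM) turned over PEP (0.5 mM) and ADP (0.1 mM) for 1 h at room temperature. Luciferase read-out of ATP.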
Shiga toxin inh – A qHTS for Small Molecule Inhibitors of Shiga Toxin. Vero cells, Shiga toxin protein synthesis inhibition reporter. AID 2315, 2010. 290,000 tested, 9.2% active. inhibition, % at 38.7 µM; in the data active means inhibition mostly above about 28%, no sharp cut-off; inactive means mostly below about 43%; further: 0% is about no effect
CHX counter – Cycloheximide Counterscreen for Small Molecule Inhibitors of Shiga Toxin; max response, %; 300,000 tested, 12% active; cell reporter, cycloheximide protein synthesis inhibition counterscreen; in the data active means max response mostly above about 13%, no sharp cut-off; inactive means mostly below about 14%; further: read at 38.3 µM for the half of the compounds with a filed dose; 0% is about no effect
Pf growth 96h – Primary qHTS for delayed death inhibitors of the malarial parasite plastid, 96 hour incubation; Potency, µM (top dose mostly 28.7 µM), inactives show top-dose activity change, negative = inhibition, most hits filed as inhibitors; P. falciparum luciferase reporter growth, 96 h; 320,000 tested, 6.9% active; further: potency means the concentration at half of the fitted maximal effect; on the % scale 0 is the no-effect control and ±100 the full control effect
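P. falciparum expressing integrated firefly luciferase grown in erythrocytes (2% hematocrit, 0.05% parasitemia final) with compounds for 96 hours at 37 C, 5% CO2. Growth inhibition read as loss of luminescence after adding luciferase detection reagent.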
Numbers without * were called inactive; i = inactive; ? = inconclusive; · = no result given; [ ] = another dose, or the depositor's remark. Unless noted, the call rests on the fitted dose curve; in most records, active means well fitted inhibition curve with a large enough effect; inconclusive means small, poorly fitted or top-dose-only effect, or another doubt; inactive means no such curve, though single readings can be large or run the other way.

SMILES | Pf growth 48h | LmPK inh | Shiga toxin inh | CHX counter | Pf growth 96h
NC(=O)c1ccsc1NC(=O)c1ccc2c(c1)CCCC2 | 146% | ? | 59* | 51* | 105%
O=[N+]([O-])c1cc2c(cc1/C=N/NS(=O)(=O)c1ccc(Br)cc1)OCO2 | -5% | -1% | -9 | -8 | ?
CN(C)c1ccc(/C=N/NC(=O)CNC(=O)/C=C/c2ccccc2)cc1 | 115% | -14% | 30* | 30* | 6%
COC(=O)CSc1nc2ccc(N)cc2s1 | 11% | 3% | 25 | 19* | 3%
Cc1ccccc1OCc1nnc(SCC(=O)O)n1-c1cccc(Cl)c1 | -25% | 11% | -17 | -2 | 241%
CC(=O)c1ccc(N(C(=O)CNC(=O)c2ccco2)C(C(=O)NC2CCCC2)c2ccncc2)cc1 (centres undefined) | 34% | -3% | -6 | -2 | 10%
CNC(=O)CN(Cc1ccccc1)S(=O)(=O)c1ccc(Cl)cc1 | 3% | -3% | -2 | -3 | ?
O=C(CCCOc1ccccc1)N1CCc2ccccc2C1 | 66% | 4% | 85* | 39* | 11%
CCOC(=O)Cn1c2c(c(=N)c3c1CCC3)CCCC2 | ? | -6% | -5 | -6 | 0.19µM*
O=C(CSc1nnc(-c2ccc(F)cc2)n1CC1CCCO1)NCc1ccco1 (centres undefined) | 4% | -4% | 7 | 6 | -6%
O=C(Nc1cccc(Cl)c1)C1C2C=CC3(O2)C1C(=O)N(CCN1CCCCC1)C3C(=O)NC1CCCCC1 (centres undefined) | ? | -2% | 12 | -5 | 5.2µM*
Cc1sc(/N=C/c2ccccc2O)c(C#N)c1C | 34% | -4% | -5 | -2 | ·
Cc1ccc(C(=O)N2CC(C)OC(C)C2)c(Cl)c1 (centres undefined) | · | 16% | 63 | 8 | 3.7µM*
O=C(COc1ccc(F)cc1Cl)Nc1nc(-c2ccccn2)cs1 | ? | · | · | · | 13µM*
COc1ccc(N(CC(=O)NCc2ccco2)C(=O)CCC(=O)Nc2nccs2)c(OC)c1 | -13% | 1% | -6 | -1 | ?
CN(Cc1nc2c(s1)CCCC2)C(=O)CCc1nnc(-c2ccccc2)o1 | 30% | -1% | 61* | 23* | 9.3µM*
CCCCCCCNC(=O)C1(CC2CC(c3ccc(Cl)cc3)=NO2)CCN(C(=O)C2(C)CC2)CC1 (centres undefined) | ? | -2% | 5 | -1 | ?
CC1=NN(C(=O)c2cccc(Cn3nc(C)c([N+](=O)[O-])c3C)c2)C(O)(C(F)(F)F)C1 (centres undefined) | 5% | 7% | -9 | 8 | ·
O=C(Nc1ccc(N2CCN(C(=O)c3ccccc3)CC2)cc1)c1ccc(Br)o1 | ? | 2% | -3 | 9 | 37%
Cc1cc(C)cc(NC(=O)c2ccc(CNc3c(N4CCCC4)c(=O)c3=O)cc2)c1 | ? | 3% | 15 | 8 | 0.52µM*
CCN(CC(=O)NCc1ccc(Cl)cc1)C(=O)C1CCN(S(=O)(=O)c2ccc(OC)c(OC)c2)CC1 | -4% | · | · | · | 0%
C#CCOCCOCCOCCNc1nc(N2CCN(C(=O)[C@H](CCC(=O)O)n3cc(C(N)CC(C)C)nn3)CC2)nc(N2CCN(C(=O)[C@H](Cc3cc4ccccc4[nH]3)n3cc(C(N)CC(C)C)nn3)CC2)n1 (some centres undefined) | 27% | 3% | -13 | -3 | 44%
O=c1c(O)c(-c2cc(O)c(O)c(O)c2)oc2cc(O)cc(O)c12 | 3% | · | · | · | -17%
Cn1c(=O)c2c(nc(CN3CCC(C(N)=O)CC3)n2Cc2c(F)cccc2Cl)n(C)c1=O | ? | -1% | -5 | -3 | 10µM*
CC(=O)Nc1ccc(NC(=O)CSc2nccn2Cc2ccco2)cc1 | 41% | 0% | 60* | 17* | 41%
SMILES | Pf growth 48h | LmPK inh | Shiga toxin inh | CHX counter | Pf growth 96h
CC(=O)OCCn1c(C)[n+](CCOC(C)=O)c2cc(Cl)c(Cl)cc21 | ? | -13% | -3 | -4 | ?
COc1ccc(/C=N/NC(=O)C(=O)N2CCCCCC2)cc1O | 0% | -3% | 30 | 17 | -100%
CCOC(=O)c1ccc2c(c1)NCc1cccc(OC)c1O2 | 151% | 2% | 99* | 53* | 247%
Cc1ccc(C(=O)Nc2ccc(NC(=O)c3ccco3)c(C)c2)cc1 | 77% | 3% | 49* | 31* | 3%
Cc1ccccc1-c1nc(CN(C)C(C)c2ccon2)c(C)o1 (centres undefined) | -4% | -2% | 26 | 2 | 2.3µM*
COc1cccc(/C=N/Nc2cc(-n3nc(C)cc3-c3ccccc3)ncn2)c1O | 5.9µM* | -2% | -12 | -4 | -14%
O=C(C1=C[C@H](c2ccc3c(c2)OCO3)C[C@H](OCCCCO)O1)N1CCN(Cc2ccc3c(c2)OCO3)CC1 | ? | 2% | -14 | 6 | ?
Cc1cc(C)cc(NC(=O)CSc2nnc(-c3ccccc3C)o2)c1 | 77% | 0% | 43 | 36* | -20%
COc1cc2c(cc1OC)C1O[C@](CCCCN3C(=O)c4ccccc4C3=O)(C2)Oc2c1c(=O)oc1ccccc21 | ? | -6%[11.5 µM] | i | -2 | ?
Cc1cc(C)c2c(c1)NC(c1cc3c(cc1Br)OCO3)C1CC=CC21 (centres undefined) | 13µM* | 3% | -4 | -1 | -19%
C=CCN1C(=O)c2ccc(C(=O)N3CCN(S(=O)(=O)c4cccc(Cl)c4)CC3)cc2C1=O | 10µM* | -2% | -8 | -4 | 13µM*
O=C(NCC(c1ccco1)N1CCN(c2ccccc2F)CC1)c1ccc2c(c1)OCO2 (centres undefined) | -3% | · | · | · | ?
Cc1ccc(-c2nnn(CC(=O)N(CCCO)C(C(=O)NC3CCCC3)c3ccc(F)cc3)n2)o1 (centres undefined) | -2% | -3% | -4 | -5 | -17%
CC1CN(S(=O)(=O)c2cccc(C(=O)N(C)C3CCN(C)CC3)c2)CC(C)O1 (centres undefined) | -5% | · | · | · | -7%
CCC1CCCCN1C(=O)c1cc2c(=O)n3cccc(C)c3nc2s1 (centres undefined) | ? | -5% | 20 | 8 | ?
CCN1C(=O)[C@H]2[C@@H](c3ccc(-c4ccc(C(C)=O)cc4)c(OC)c3)N[C@@](Cc3ccccc3)(C(=O)OC)[C@H]2C1=O | 8.3µM* | · | · | · | 9.3µM*
CC(C)CN(C(=O)C1CSC2(C)CCC(=O)N12)c1c(N)n(Cc2ccccc2)c(=O)[nH]c1=O (centres undefined) | ? | -5% | -10 | -2 | 17%
CC12CCC(C/C1=N\N=C1\NC(=O)/C(=C\c3cccc(Br)c3)S1)C2(C)C (centres undefined) | ? | 0% | -2 | -1 | 13µM*
COc1ccccc1NS(=O)(=O)c1ccc(Cl)c(NC(=O)C(C)N2C(=O)c3ccccc3C2=O)c1 (centres undefined) | 12% | 0% | -3 | -2 | ?
CN1CCN(/C=N/c2sc3c(c2C#N)CCCCC3)CC1 | 67% | 0% | 89* | 46* | 329%
CCOC(=O)CN1C(=O)N[C@@H](CCc2ccccc2)[C@H](C(=O)OC)[C@H]1C | · | -3%[11.5 µM] | · | · | ·
CN(Cc1ccc(F)cc1)C(=O)CCc1nnc(-c2ccccc2)o1 | 13% | 9% | 108* | 47* | 8.3µM*
CCOC(=O)C(=CNc1ccc2c(c1)c1ccccc1n2CC)C(=O)OCC | 44% | 3% | -5 | -1 | 52%
CCOC(=O)c1cnc(-c2ccccc2)nc1Oc1ccc(Cl)cc1 | ? | 2% | -6 | 6 | 16%
CN(CC(=O)Nc1ccccc1C(F)(F)F)C(=O)c1ccc2c(=O)n3c(nc2c1)CCC3 | -21% | · | · | · | -14%
COc1ccc(NC(=O)CCCNC(=O)Cn2cnc3sc4c(c3c2=O)CCCC4)c(OC)c1 | -13% | -4% | -9 | 5 | 15%

Screens: PubChem BioAssay, National Center for Advancing Translational Sciences (NCATS)
